# MCF10A rereplic: inducers of DNA re-replication in MCF 10A breast cells; AID 624296; Potency, µM (highest dose often 46.1 µM), inactives show at the top dose activity, positive = re-replication, hits mostly activators; MCF 10A DNA re-replication, Hoechst nuclear intensity, 48 h; 350,000 tested, 2.9% active; note: % of control where 0% means no effect; nearly all actives have a fitted effect of over 50% in size
# KB-V1 MDR tox: KB-V1 MDR subline cytotoxicity; KB-V1 MDR cells viability, CellTiter-Glo, 72 h; Potency, µM (titrated, usually from 46.1 µM), hits mostly cytotoxic; 400,000 tested, 3.4% active; note: % is set by controls: 0 for no effect and ±100 for the full control effect; nearly all actives have a fitted effect of over 60% in size
#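 qHTS viability screen in drug-selected KB-V1 MDR cells: 72 h compound treatment at 37 degrees C, ATP luminescence end point.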
# HT1080NT lethal: kills 2HG-producing HT-1080-NT fibrosarcoma cells | HT-1080-NT fibrosarcoma viability, CellTiter-Glo ATP luminescence, 48 h | Potency, µM (titrated, usually from 46.1 µM), for inactives: top-dose activity, negative = less viability, actives largely listed as cytotoxic | 360,000 tested, 1.6% active | AID 686970;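 note: NT is the 2HG producing partner of a matched IDH1 knockdown line; 0% = DMSO-treated cells and -100% = media-only wells without cells; nearly all actives have a fitted effect of over 55% in size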
#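 HT-1080-NT fibrosarcoma cells (2HG-overproducing), 750 cells/well in RPMI with 5% FBS, dosed after 2 h and incubated 48 h at 37C. CellTiter-Glo luminescence normalized to DMSO and no-cell wells; concentration-response curves fitted and classed.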
# HT1080 IDH1KD tx: toxicity to HT-1080 IDH1 knockdown cells (counter line); 360,000 tested, 2% active; AID 686971; HT-1080 IDH1 knockdown viability, ATP luminescence, 48 h; Potency, µM (series often up to 46.1 µM), inactives show top-dose activity, negative = toxicity, hits mostly cytotoxic;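 note: 0% = DMSO wells and -100% = cell-free medium wells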
#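 % activity derives from luminescence (CellTiter-Glo), normalised to DMSO and no-cell wells. HT-1080-IDH1KD cells, 750/well, had 48 h compound exposure at 37 °C.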
# KB-3-1 tox: KB-3-1 parental cell cytotoxicity; Potency, µM (titrated, usually from 46.1 µM), usual class: cytotoxic; KB-3-1 viability, CellTiter-Glo ATP luminescence, 72 h; AID 1347075; 400,000 tested, 1.4% active; note: % is set by controls: 0 for no effect and ±100 for the full control effect; nearly all actives have a fitted effect of over 60% in size
#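 KB-3-1 parental drug-naive adenocarcinoma cells in DMEM/10% FBS, incubated 72 h at 37 C with pin-transferred compounds across a concentration series. Viability by CellTiter-Glo luminescence; concentration-response curves fitted after normalization.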
# SW480 rereplic: induces DNA re-replication in SW480 colon adenocarcinoma cells; 340,000 tested, 1.8% active; SW480 DNA re-replication, Hoechst DNA content imaging, 48 h; Potency, µM (doses to about 46.1 µM), without a hit: top-dose re-replication activation, hits mostly activators; note: % of control where 0% means no effect; nearly all actives have a fitted effect of over 55% in size
#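 Compounds, transferred as 23 nL by pin tool, were incubated with cells for 48 hr; DNA content per nucleus was then quantified by Hoechst staining and fluorescence plate imaging.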
# Active calls of the source: *; i = inactive; ? = inconclusive; . = no result given; ! = not confirmed by another sample. An excerpt weighted towards active compounds, which were near 8% of everything screened. Calls come from the whole dose curve; as a rule, active = well fitted curve in the direction sought with a large enough effect; inconclusive = small, poorly fitted or top-dose-only effect, or another doubt; inactive = no such curve, though single readings can be large; an effect the other way counts as inactive or inconclusive. Potency is the fitted concentration of half-maximal effect.
SMILES,MCF10A rereplic,KB-V1 MDR tox,HT1080NT lethal,HT1080 IDH1KD tx,KB-3-1 tox,SW480 rereplic
COc1ccc(Cc2c(-c3ccco3)nc3ccc(Br)cn23)c(C)c1,.,i,?,20.6µM*,i,.
CCCn1c2c(c(O)c(C(=O)NCCCN(CC)CC)c1=O)CCCC2,?,i,?,?,?,-0.2%
CC(=NNC(=S)N1CC2CCC(CC2)C1)c1ccncn1,45.4%,i,16.4µM*,?,?,?
CCn1ncc(CN2CCCC(C(=O)Nc3cccc(-c4cc5ccccc5[nH]4)c3)C2)c1C (stereo unspecified),16.4µM*,?,?,?,?,?
CC1=C(C(=O)OCc2ccc3c(c2)OCO3)C(c2ccccc2)NC(=O)N1 (stereo unspecified),-6.6%,11.6µM*,?,?,23.1µM*,-3.2%
CCc1ccccc1NC(=O)C1CCN(C(=O)N2CC(C)Oc3ccc(Cl)cc32)CC1 (stereo unspecified),.,i,.,.,i,.
Cc1cc2c(cc1C)CSC(c1c(O)ccc3ccccc13)SC2,18.4µM*,i,23.1µM*,?,?,18.2%
CCOc1ccc(/C=C2\SC(=S)N(CCCC(=O)NCCCN3CCOCC3)C2=O)cc1,?,i,?,16.4µM*,i,16.4µM*
COc1ccccc1-n1cc(-c2ccc(C)cc2)[nH]c1=S,18.4µM*,23.1µM*,10.3µM*,?,?,?
Fc1ccccc1N=C1NN=C(c2ccccc2)CS1,?,?,13µM*,?,?,?
COc1ccc(/C=C/C2=NNC(=O)CC2)cc1,1.1%,0.411µM*,13.3%,11.6%,1.46µM*,-8.5%
COc1ccc(CCC(=O)Nc2cc(Cl)ccc2OC)cc1,?,20.6µM*,-23.7%,-10.8%,i,?
O=C(NC1CCCCC1)c1ccc(S(=O)(=O)N2CCCC2)cc1,13.6%,16.4µM*,11.5%,-0.5%,i,0.5%
CC(C)(C)c1cc(NC(=O)COC(=O)c2ccccc2O)n(-c2ccccc2)n1,.,i,3.0%,3.3%,i,.
CC(C)[C@@H](CO)NC(=O)c1ccc2c3n(nc2c1)-c1ccccc1CO3,-0.7%,i,?,?,i,-6.2%
O=C(CSc1nnc(-c2ccccc2O)n1Cc1ccccc1)NNC(=O)c1ccccc1O,12.9%,i,-19.0%,-23.5%,?,.
O=C(COC(=O)c1ccc(Br)o1)Nc1nc2c(F)c(F)c(F)cc2s1,?,i,-1.8%,1.4%,i,?
Cc1ccc(C2(C)NC(=O)N(CC(=O)NC(=O)NC(C)(C)C)C2=O)cc1 (stereo unspecified),-0.1%,i,-2.0%,-18.6%,i,-1.5%
O=C1CSC(c2cccc([N+](=O)[O-])c2)N1C1CC2CCC1C2 (stereo unspecified),0.0%,i,-7.8%,-2.3%,i,-12.5%
Cc1cccc(/C=C/C(=O)c2ccc([N+](=O)[O-])o2)c1,11.6µM*,i,-19.8%,?,?,?
CC1=Nc2cc(C(=O)NCC3CCCO3)ccc2Sc2ccc(C)cc21 (stereo unspecified),2.06µM*,i,7.9%,?,?,1.03µM*
CCOC(=O)c1cc2occc2n1CC(=O)N1CCCc2ccccc21,8.9%,16.4µM*,-4.4%,-4.0%,i,-2.5%
Cc1ccc(NC(=O)CCc2c(C)nn(-c3ccc(N4CCOCC4)nn3)c2C)c(C)c1,-1.8%,i,9.7%,16.0%,i,-1.3%
CCN(N=O)c1ccc(C=C2C=Cc3ccccc32)cc1,?,20.6µM*,7.5%,11.4%,i,-3.9%
Cc1ccc(NC(=O)CSc2nc(-c3ccco3)cc(C(F)(F)F)n2)cc1C,1.16µM*,4.11µM*,10µM*,2.51µM*,4.11µM*!,2.59µM*
SMILES,MCF10A rereplic,KB-V1 MDR tox,HT1080NT lethal,HT1080 IDH1KD tx,KB-3-1 tox,SW480 rereplic
CC(C)(C)C1CCc2nc(NC(=O)Cc3ccccc3)sc2C1 (stereo unspecified),.,i,.,.,i,.
CC(=O)NCCCNc1ccc([N+](=O)[O-])cc1,-6.5%,i,9.6%,16.6%,i,-0.4%
COc1ccc(Cc2c(-c3cccc(Cl)c3)nc3c(C)cc(Br)cn23)c(C)c1,.,i,20.6µM*,23.1µM*,?,.
Cc1ccc(C(=O)Nc2ccc3c(c2)N(C)C(=O)c2ccccc2S3)cc1F,.,6.51µM*,.,.,8.2µM*,.
CCOc1ccccc1N1CCN(C(=O)Cc2ccc(S(=O)(=O)N3CCOCC3)s2)CC1,2.1%,23.1µM*,-3.4%,1.4%,i,?
COCCn1c(=S)[nH]c2cc(C(=O)N3CCN(c4ccccc4OC)CC3)ccc2c1=O,0.2%,14.6µM*,-5.6%,2.5%,i,-7.6%
Cc1ccc(Sc2ccc(/C=C3/C(=O)NN(c4ccccc4)C3=O)o2)cc1,4.8%,i,0.0%,0.7%,i,-1.7%
CCOC(=O)/C=C(C)/C=C/C=C(C)/C=C/c1c(C)cc(OC)c(C)c1C,26.6µM*,.,.,.,.,1.2%
CCOc1ccc(N(C(=O)c2cnsn2)C(C(=O)NC2CCCCC2)c2ccncc2)cc1 (stereo unspecified),-2.8%,i,-7.9%,12.4%,i,0.0%
O=C(CN1C(=O)NC2(CCc3ccccc32)C1=O)Nc1c(Cl)cccc1Cl (stereo unspecified),-6.8%,i,3.0%,5.8%,i,-1.3%
Cc1ccccc1-c1nc2c(=O)n(C)c(=O)nc-2n(C)n1,.,?,.,.,2.06µM*,.
Cc1noc2ncc(C(=O)c3cc(F)ccc3O)cc12,-1.2%,i,-3.7%,9.4%,i,-13.4%
CN(C)c1ccc(C2CNC(c3ccc(Cl)c([N+](=O)[O-])c3)c3[nH]c4ccccc4c32)cc1 (stereo unspecified),4.11µM*,i,-7.5%,-22.9%,?,14.6µM*
O=C(O)CCCCCn1c(SCC(=O)c2ccc(O)c(O)c2)nc2ccsc2c1=O,-24.0%,i,6.0%,-0.1%,i,-11.2%
CCc1ccc(C(=O)CSc2nc3cc(S(=O)(=O)N4CCOCC4)ccc3n2CC)cc1,-1.8%,20.6µM*,1.0%,-2.3%,i,12.7%
O=C(O)c1ccccc1SC1CC(=O)N(c2ccc3c(c2)OCO3)C1=O (stereo unspecified),-9.8%,i,13.0%,13.1%,i,-11.6%
COC(=O)c1cn(NC(=O)CCC2CCCC2)c(=O)c2ccccc12,-1.0%,i,1.0%,10.4%,i,-6.3%

# Assay outcomes deposited in PubChem by National Center for Advancing Translational Sciences (NCATS).
